Only some compounds are listed: those with a hit (about 12% of all), similar ones and a draw of the others.
HCV inhibitor: qHTS Assay for Inhibitors of Hepatitis C Virus (HCV) | hit rate 3.4% among 340,000 | AID 651820, 2012 | Potency, µM (doses to about 41.8 µM), without a hit: at the top dose activity change, negative = inhibition, most hits filed as inhibitors | Huh7.5.1 HCVcc-Cre infection, luciferase reporter, 44 h; note: % is set by controls: 0 for no effect and ±100 for the full control effect
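After 44 h co-culture of compound, cells and HCVcc-Cre (~0.5 moi), substrate is added for 15 min at room temperature and luciferase measured over 15 sec. Cells were seeded at 1,000/well and pre-cultured 4 h.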
Pf growth 96h: Primary qHTS for delayed death inhibitors of the malarial parasite plastid, 96 hour incubation; Potency, µM (highest dose often 28.7 µM), for the others: top-dose activity change, negative = inhibition, actives largely listed as inhibitors; P. falciparum luciferase reporter growth, 96 h; AID 504834, 2011; hit rate 6.9% among 320,000; note: % is set by controls: 0 for no effect and ±100 for the full control effect
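96 h incubation, 37 C, 5% CO2, of luciferase-reporter P. falciparum-infected RBCs (2% hematocrit, 0.05% parasitemia final) with test compounds; endpoint luminescence.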
AMA1 RON2 block: qHTS for Inhibitors of AMA1-RON; Towards Development of Antimalarial Drug Lead: Primary Screen; hit rate 0.2% among 360,000; AlphaScreen AMA1-biotinylated RON2 peptide binding; Potency, µM (top dose mostly 58.2 µM), inactives show top-dose activity change, negative = inhibition, hits mostly inhibitors; Plasmodium falciparum AMA1 (3D7) - RON2 peptide interaction;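 note: 0% = vehicle wells and -100% = peptide control; nearly all actives have a fitted effect of over 45% in size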
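AMA1 (3D7) with his tag at 25 nM final met compounds first, then biotinylated RON2 peptide at 25 nM; detection used donor plus acceptor beads, 10 µg/mL apiece, read by AlphaScreen after 30 min at room temperature.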
NS1 inh: qHTS Assay for Inhibitors of Influenza NS1 Protein Function; Potency, µM (doses to about 46.1 µM), for inactives: at the highest dose activity, positive = more growth; hit rate 0.4% among 270,000; calls by dose curve; note: actives are rising curves; nearly all actives have a fitted effect of over 50% in size
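In this qHTS, NS1 from influenza A is expressed in budding yeast, where it slows growth. Cells are switched from glucose to 2% galactose medium (pH 6.0, -URA), treated with compound, and growth recovery is read at OD600.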
SARS PLP yeast: qHTS of Yeast-based Assay for SARS-CoV PLP | S. cerevisiae expressing SARS-CoV PLpro, growth rescue | AID 485353, 2010 | Potency, µM (series often up to 32.9 µM), for inactives: at the highest dose activity, positive = growth rescue, usual class: activators | hit rate 0.19% among 330,000; calls by dose curve; note: 0% is about no effect; nearly all actives have a fitted effect of over 55% in size
Pf growth 48h: Primary qHTS for delayed death inhibitors of the malarial parasite plastid, 48 hour incubation; AID 504832, 2011; hit rate 5.9% among 310,000; P. falciparum luciferase growth in erythrocytes, 48 h; Potency, µM (top dose mostly 28.7 µM), inactives show at the top dose activity change, negative = inhibition, usual class: inhibitors; note: % is set by controls: 0 for no effect and ±100 for the full control effect
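Luciferase-expressing parasites in RBCs, 2% Hct / 0.1% parasitemia final; RPMI 1640 + 0.5% Albumax; 37 C, 5% CO2, one generation; luminescence read-out, lower signal = inhibition.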
* = called active by the depositor; u = inconclusive; x = no result given; ! = not active in a repeat; [ ] = remark or other dose. Unless noted, calls come from the whole dose curve; as a rule, active = well fitted curve in the direction sought with a large enough effect; inconclusive = small, poorly fitted or top-dose-only effect, or another doubt; inactive = no such curve, though single readings can be large; an effect the other way counts as inactive or inconclusive. Potency is the fitted concentration of half-maximal effect.

SMILES | HCV inhibitor | Pf growth 96h | AMA1 RON2 block | NS1 inh | SARS PLP yeast | Pf growth 48h
COc1ccc(CN(C(=O)Cc2c[nH]c3ccccc23)C(C(=O)NC2CCCCC2)c2ccc(C)o2)cc1 (centres undefined) | u | 5.22µM* | -22.8% | u | -5.9% | 5.22µM*
O=C(COn1nnc2ccc(S(=O)(=O)N3CCOCC3)cc21)Nc1c(F)c(F)c(F)c(F)c1F | 4.4% | -18.6% | 7.6% | 5.0% | 0.1% | 15.4%
COc1cccc(NC(=O)CN2C(=O)NC(C)(CCC(C)C)C2=O)c1 (centres undefined) | -12.3% | 17.0% | -0.6% | x | 0.8% | 10.4µM*
CCn1nc(C)cc1C(=O)N1CCCC(C(=O)c2ccccc2SC)C1 (centres undefined) | u | 0.0% | -0.1% | -3.7% | -2.5% | -10.0%
Cc1ccc2cccc(NC(=S)NC(=O)c3ccn(C)n3)c2n1 | 31.6µM* | -29.4% | 29.4% | 7.6% | 50.5% | u
NC1=NCC2c3ccccc3Cc3ccccc3N12 (centres undefined) | x | 6.75µM* | x | x | x | u
COc1ccc(S(=O)(=O)N2CCN(c3ccc(F)cc3)CC2)cc1C(=O)N1CCCC1 | u | 55.5% | -21.6% | -6.7% | 12.5% | -0.7%
c1ccc(CN(CC2=NCCN2)c2ccccc2)cc1 | 0.9%[8.37 µM] | 11.7µM*! | 0.7% | 7.2% | 2.9% | -25.1%
C#CC(=O)N(c1cc(OC)ccc1OC)C(C(=O)NC1CCCC1)c1cccs1 (centres undefined) | x | 55.2% | 5.3% | -0.5% | -10.0% | -0.5%
CC(C)NC(=O)N(C)C[C@H]1Oc2ccc(NS(=O)(=O)c3ccc(F)cc3)cc2C(=O)N([C@H](C)CO)C[C@@H]1C | 20.1% | x | 5.6% | x | -4.5% | x
COc1ccc2c(c1)C(C)=CC(C)(C)N2C(=O)CSc1nnc(-c2ccc(C)cc2)o1 | u | -1.8% | -9.8% | 1.0% | -14.9% | 9.28µM*
COc1ccc(C2(c3ccc(OC)cc3)NC(=O)N(CC(=O)Nc3ccc(C(N)=O)cc3)C2=O)cc1 | -24.3% | u | 17.3% | -19.5% | 18.2% | u
Cn1cc(Br)c(NS(=O)(=O)c2ccc(Cl)s2)n1 | 7.5% | 53.2% | -5.8% | -4.7% | 0.2% | 40.4%
COc1ccc(NC(=O)c2ccc(-n3nc(C)cc3C)cc2)cc1OC | 7.08µM* | 56.8% | -7.0% | -15.3% | 2.0% | 8.1%
O=C(NN1CCCCC1)c1cnn2c(C(F)F)cc(-c3ccccc3)nc12 | u | 11.8% | 3.0% | 2.7% | 0.1% | -15.4%
CCn1c(=O)n(CC)c2cc(N3CCCC3)c(NC(=O)c3ccc(OC)c(Br)c3)cc21 | u | -22.0% | -24.3% | 2.5% | -0.2% | 13.1µM*
C[C@@H](CSc1ccccc1)CN1CC[C@H](NC(=O)OCc2ccccc2)CCC1=O | 11.2µM* | u | 11.0% | -33.5% | -9.3% | -8.4%
COc1ccc(C2=CC(=O)C[C@H](c3ccc(Cl)cc3)C2)cc1 | u | u | 5.8% | x | 8.4% | u
O=C(C(=O)N1CCCCC1)c1cn(CC(=O)N2CCCCCC2)c2ccccc12 | 6.9% | 11.7µM* | 9.8% | 14.9% | 5.8% | u
Nc1[nH]nc2nc(NCc3ccccc3)c3c(c12)CCN(Cc1ccccc1)C3 | -22.9% | u | -11.4% | 10.6% | -1.9% | -27.9%
CN(C)CCCN(C(=O)c1ccc(S(=O)(=O)N2CCc3ccccc32)cc1)c1nc2ccc(Cl)cc2s1 | x | 5.22µM* | -28.4% | 22.1% | -3.9% | 10.4µM*
O=C(CN1CCOCC1)Nc1cc(C(F)(F)F)ccc1Cl | -27.0% | 11.7µM* | -3.5% | x | -2.8% | u
CN(C)c1cc(-c2cccc(C(F)(F)F)c2)oc(=O)c1Cl | -1.1% | x | -6.1% | x | x | x
Cc1ccc2c(C)c3ccc4ccccc4c3c[n+]2c1 | 12.6µM* | x | 8.2% | x | x | x
Cc1cc(SCC(=O)c2cccs2)nc2ccccc12 | 10µM* | -7.1% | -4.0% | 5.7% | -4.5% | 26.6%
SMILES | HCV inhibitor | Pf growth 96h | AMA1 RON2 block | NS1 inh | SARS PLP yeast | Pf growth 48h
CN(C)c1ccc(N2C(=NC(=O)c3ccccc3)SC3CS(=O)(=O)CC32)cc1 (centres undefined) | 17.3% | u | -8.2% | -13.1% | -3.7% | 2.3%
O=C(OCC(=O)N1CCCC1)c1ccc(NS(=O)(=O)c2cccs2)cc1O | 19.8% | -17.7% | 13.3% | x | -2.6% | 6.4%
CC(C)(C)NC(=O)C(=O)NNC(=O)c1cccc(F)c1 | 23.0% | 70.4% | 71.1% | x | -1.9% | 166.0%
COc1cc(C(C(=O)NC2CCCC2)N(CCO)C(=O)Cn2nnc(-c3ccc(C)o3)n2)ccc1O (centres undefined) | -24.6% | -9.8% | 3.1% | 1.1% | -2.9% | 4.6%
CCN(CC)c1ccc2cc(S(=O)(=O)c3ccc(Cl)cc3)c(=O)oc2c1 | -3.5%[8.37 µM] | 13.1µM* | 120.9% | 5.1% | 10.0% | u
CCN(CC(=O)Nc1ccccc1C(F)(F)F)C(=O)C1CSC2(C)CCC(=O)N12 (centres undefined) | 19.0% | 10.9% | 36.8% | x | 6.6% | 7.2%
CCN(CC)c1ccc(C(=O)N/N=C(\C)c2cccnc2)cc1 | u | -5.6% | -13.6% | x | -2.1% | u
CCOC(=O)c1c(/N=C/N(C)C)sc(/C=N/Nc2ccccc2)c1-c1ccccc1Cl | 6.31µM* | u | -8.9% | 14.7% | -16.0% | 6.57µM*
CCOc1ccccc1NC(=O)NNC(=O)CCc1ccc(OC)cc1 | -1.8% | 37.4% | 46.2% | 5.8% | 21.4% | -16.1%
COC(=O)c1cccc(NC(=S)NCCC2=CCCCC2)c1 | 12.6µM* | 11.7µM* | 33.7% | -2.0% | -0.2% | 20.1%
CCn1c(=O)c([N+](=O)[O-])c(NC2CCS(=O)(=O)C2)c2ccccc21 (centres undefined) | 2.9% | -4.9% | -5.6% | 3.1% | 0.3% | 0.5%
CC(C)n1nc(C(=O)Nc2cccc(S(=O)(=O)N3CCOCC3)c2)c2ccccc2c1=O | u | 10.4µM* | -1.6% | x | -0.9% | u
Cc1cc(C)cc(NC(=O)CCN2CCCC2)c1 | u | u | -3.2% | -1.4% | -0.3% | 15.8%
Cc1ccc(NC(=O)CN2CCN(Cc3ccccc3)CC2)c(Br)c1 | u | u | 20µM* | 6.5% | 10.2% | -1.3%
Cc1ccc(NC(=S)N2CCN(c3ncccn3)CC2)c(C)c1 | 6.3% | 7.9% | 7.0% | -4.5% | -10.4% | 26.3%
O=C1N=C(N2CCN(c3ccccc3)CC2)S/C1=C/c1cccs1 | 0.3% | 13.1µM* | -23.5% | 8.9% | -17.4% | -17.1%
Cc1cc(C)cc(NC(=O)c2oc3ccccc3c2COc2ccccc2)c1 | -22.1% | -102.5% | -3.4%[2.32 µM] | 9.6% | -7.5% | u
